Among the data in PubChem BioAssay AID2165 (The Scripps Research Institute Molecular Screening Center, 2009) are IC50 values, retold here.

One may read the IC50 as the midpoint of a concentration-inhibition curve.

Each structure is given as a SMILES string. The source made the active and inactive calls. No stated cut-off is given here; in the data, active means IC50 below about 9 µM; inactive means the rest.

For the assay, the system named is Ba/F3 Cytotoxicity. As to the kind of experiment: JAK2V617F kinase, IRF1 reporter and Ba/F3 cytotoxicity panel, late-stage follow-up, HEL and Ba/F3 cells (AID 2165).
In the case of `Cc1cccc(OCC(=O)Nc2cc(C)c(C)cc2O)c1`, the IC50 is > 40 µM (inactive). `C/C(=C\c1ccccc1F)C(=O)c1c(C)cc(C)[nH]c1=O`: the IC50 is > 40 µM (inactive).

As to `c1ccc(Nc2ncnc3ccccc23)cc1`, the IC50 was > 40 µM (inactive).

With `COc1cc2ncc(-c3ccccc3)nc2cc1OC`, the IC50 was > 40 µM (inactive).

`CC(C)c1cc(C=C(C#N)C(=O)NCCCc2ccccc2)cc(C(C)C)c1O`: the IC50 was 4.29 µM (active). Turning to `Cc1[nH]c(=O)c(C(=O)C=Cc2ccc(Br)cc2)c2c1CCCC2`, the IC50 is 2.57 µM (active).

`COc1cc(C=C(C#N)C(N)=O)cc(CSc2ccccc2)c1O`: the IC50 is > 40 µM (inactive). Turning to `Cc1[nH]c(=O)c(C(=O)C=Cc2ccccc2Cl)c2c1CCCC2`, the 50% inhibitory concentration (IC50) was 0.16 µM (active). Then `Cc1[nH]c(=O)c(C(=O)C=Cc2cccc(Br)c2)c2c1CCCC2`, with 0.67 µM (active); and `Cc1cccc(OCC(=O)Nc2ccc(O)cc2)c1`, with 6.62 µM (active); and `Cc1ccc(O)c(NC(=O)COc2ccc(I)cc2)c1`, with 0.0269 µM (active). In the case of `COc1ccc(C=CC(=O)c2c3c(c(C)[nH]c2=O)CCCC3)cc1`, the IC50 is 4.38 µM (active). Regarding `COc1cc2ncnc(Nc3cccc(C)c3)c2cc1OC`, the IC50 was > 40 µM (inactive). `Cc1ccc(O)c(NC(=O)COc2cccc(C)c2C)c1`: the IC50 was > 40 µM (inactive). As for `Clc1cccc(Nc2ncnc3ccccc23)c1`, the IC50 is > 40 µM (inactive). The result for `COc1cc2ncnc(NC(C)C)c2cc1OC` reads > 40 µM (inactive). The result for `COc1cc2ncnc(Nc3ccc(F)c(F)c3)c2cc1OC` reads > 40 µM (inactive). Then `Cc1ccc(O)c(NC(=O)COc2cc(C)c(Cl)c(C)c2)c1`, with 6.17 µM (active). With `CCC(C)Nc1ncnc2cc(OC)c(OC)cc12` (configuration not stated), the IC50 was > 40 µM (inactive).

In the case of `COc1cccc(Nc2ncnc3cc(OC)c(OC)cc23)c1`, the IC50 is > 40 µM (inactive).

Turning to `COc1ccccc1OCC(=O)Nc1cc(C)ccc1O`, the concentration for half-maximal inhibition (IC50) was 0.018 µM (active). With `COCCOc1cc2nc[nH]c(=O)c2cc1OCCOC`, the IC50 was > 40 µM (inactive). Then `Cc1ccc(O)c(NC(=O)COc2ccccc2C)c1`, with 3.84 µM (active); and `Cc1cccc(OCC(=O)Nc2cccc(C)c2C)c1`, with > 40 µM (inactive); and `COc1cc2ncnc(Nc3cccc(Br)c3)c2cc1OC`, with > 40 µM (inactive). Then `Cc1ccc(O)c(NC(=O)COc2cccc3ccccc23)c1`, with 1.95 µM (active); and `O=C(NCCc1cccnc1)C1CCC(=O)N(CCc2cccc(F)c2)C1` (configuration not stated), with > 40 µM (inactive); and `COc1cc2ncnc(Nc3ccc(O)c(Br)c3)c2cc1OC`, with 3.64 µM (active). Then `COc1ccc(C)cc1NC(=O)Nc1ccc(Br)cn1`, with > 40 µM (inactive). Take `COc1cc2ncnc(N[C@H](C)c3ccccc3)c2cc1OC`: the IC50 is 3.19 µM (active). The result for `Cc1[nH]c(=O)c(C(=O)/C=C/c2ccccc2F)c2c1CCCC2` reads 0.43 µM (active); that for `CCOc1cc2ncnc(Nc3cccc(Br)c3)c2cc1OCC`, 3.16 µM (active). Then `CCC(C)c1ccc(OCC(=O)Nc2cc(C)ccc2O)cc1` (configuration not stated), with 6.47 µM (active); and `N#Cc1ccccc1NC(=O)COc1ccc2c(c1)OCO2`, with > 40 µM (inactive). Turning to `N#CC(=Cc1ccc(O)c(O)c1)C(=S)NCc1ccccc1`, the IC50 was 1.09 µM (active). Then `Cc1ccc(O)c(NC(=O)COc2cc(C)ccc2C)c1`, with 1.36 µM (active); and `Cc1ccc(O)c(NC(=O)COc2ccc(Cl)cc2)c1`, with 1.39 µM (active).
